From article PMC11574364

How the values were obtained:
Experiment in all cases: protein domain microarray probed with biotinylated miRNA; Domain array: 20 mM Tris-HCl pH 7.4, 200 mM KCl, 0.2 mM EDTA, 0.05% NP40, 2 ug/ul heparin, overnight 4 C. ORF array: PBS pH 7.0 with RNase inhibitor, 100 ng RNA; high values mean tight binding
Details in all cases: ssRNA
[1] = biological target: RBMXL3 (Homo sapiens, UniProt Q8N7X1)
[2] = biological target: ROD1(3-4) (Homo sapiens, UniProt O95758)
[3] = biological target: T1, PSPC1 (Homo sapiens, UniProt Q8WXF1)
T1 sequence: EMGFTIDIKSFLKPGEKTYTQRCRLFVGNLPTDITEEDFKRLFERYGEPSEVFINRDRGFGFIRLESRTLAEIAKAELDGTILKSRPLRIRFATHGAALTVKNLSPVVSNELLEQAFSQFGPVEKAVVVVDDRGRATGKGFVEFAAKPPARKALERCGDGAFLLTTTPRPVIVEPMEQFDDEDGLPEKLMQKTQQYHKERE

[4] = biological target: T2, TDRD10 (Homo sapiens, UniProt Q5VZ19)
T2 sequence: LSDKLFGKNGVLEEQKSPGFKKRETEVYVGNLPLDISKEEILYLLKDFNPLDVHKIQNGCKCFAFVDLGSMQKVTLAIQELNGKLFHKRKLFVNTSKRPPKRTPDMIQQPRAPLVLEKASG

[5] = biological target: T3, MASK-BP3 (Homo sapiens, UniProt Q8IWZ3)
T3 sequence: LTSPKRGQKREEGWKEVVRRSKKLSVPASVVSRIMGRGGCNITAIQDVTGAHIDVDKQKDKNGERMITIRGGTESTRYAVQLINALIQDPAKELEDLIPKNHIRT

[6] = biological target: T4, TRA2A (Homo sapiens, UniProt Q13595)
T4 sequence: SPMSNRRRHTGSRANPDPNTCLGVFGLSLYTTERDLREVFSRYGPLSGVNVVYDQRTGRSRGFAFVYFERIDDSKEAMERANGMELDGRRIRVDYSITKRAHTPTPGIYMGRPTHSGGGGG

[7] = biological target: T5, SFRS7 (Homo sapiens, UniProt Q16629)
T5 sequence: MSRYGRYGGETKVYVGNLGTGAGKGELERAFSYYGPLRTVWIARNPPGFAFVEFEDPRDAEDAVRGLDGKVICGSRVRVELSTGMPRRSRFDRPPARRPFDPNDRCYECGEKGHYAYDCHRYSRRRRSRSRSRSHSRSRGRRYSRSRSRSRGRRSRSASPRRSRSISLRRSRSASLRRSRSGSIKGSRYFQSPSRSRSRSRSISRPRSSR

[8] = biological target: snRNP 70 (Homo sapiens, UniProt P08621)
Sequence of snRNP 70 (P08621 80-205): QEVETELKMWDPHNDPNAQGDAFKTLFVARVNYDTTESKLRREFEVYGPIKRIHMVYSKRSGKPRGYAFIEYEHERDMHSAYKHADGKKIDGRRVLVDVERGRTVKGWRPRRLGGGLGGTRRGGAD

[9] = biological target: SRRP35 (Homo sapiens, UniProt Q8WXF0)
Sequence of SRRP35 (Q8WXF0 1-120): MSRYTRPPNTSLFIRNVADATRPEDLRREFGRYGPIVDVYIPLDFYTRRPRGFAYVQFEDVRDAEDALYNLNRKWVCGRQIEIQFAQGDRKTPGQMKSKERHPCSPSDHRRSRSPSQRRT

[10] = biological target: RDBP (Homo sapiens, UniProt P18615)
Sequence of RDBP (P18615 240-355): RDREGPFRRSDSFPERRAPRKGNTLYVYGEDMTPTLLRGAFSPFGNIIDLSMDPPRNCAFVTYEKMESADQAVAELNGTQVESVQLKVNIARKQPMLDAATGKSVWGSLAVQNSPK

[11] = biological target: hnRNP K(3) (Homo sapiens, UniProt P61978)
Sequence of hnRNP K(3) (P61978 369-463): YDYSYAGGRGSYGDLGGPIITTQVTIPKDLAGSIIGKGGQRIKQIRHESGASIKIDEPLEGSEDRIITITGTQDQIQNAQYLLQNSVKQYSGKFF

[12] = biological target: T6, RBM35A (Homo sapiens, UniProt Q6NXG1)
T6 sequence: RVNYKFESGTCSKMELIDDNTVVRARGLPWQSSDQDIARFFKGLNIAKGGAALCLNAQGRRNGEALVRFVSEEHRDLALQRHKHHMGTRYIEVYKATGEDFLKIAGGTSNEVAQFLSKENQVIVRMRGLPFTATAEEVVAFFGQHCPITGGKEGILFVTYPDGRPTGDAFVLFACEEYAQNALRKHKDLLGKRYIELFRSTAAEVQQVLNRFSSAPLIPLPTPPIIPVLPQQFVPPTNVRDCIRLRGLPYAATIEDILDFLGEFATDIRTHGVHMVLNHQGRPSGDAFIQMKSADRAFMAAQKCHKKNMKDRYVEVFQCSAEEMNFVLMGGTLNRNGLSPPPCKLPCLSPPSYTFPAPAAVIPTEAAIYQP

[13] = biological target: T7, RKHD2(1-2) (Homo sapiens, UniProt Q5U5Q3)
T7 sequence: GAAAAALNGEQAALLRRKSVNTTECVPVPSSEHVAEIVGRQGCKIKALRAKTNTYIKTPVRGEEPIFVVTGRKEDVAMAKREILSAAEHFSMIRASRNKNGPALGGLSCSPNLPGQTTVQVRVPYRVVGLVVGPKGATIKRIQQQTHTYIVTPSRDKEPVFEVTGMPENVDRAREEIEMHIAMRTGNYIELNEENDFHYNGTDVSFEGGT

[14] = biological target: T8, RBM35B (Homo sapiens, UniProt Q9H6T0)
T8 sequence: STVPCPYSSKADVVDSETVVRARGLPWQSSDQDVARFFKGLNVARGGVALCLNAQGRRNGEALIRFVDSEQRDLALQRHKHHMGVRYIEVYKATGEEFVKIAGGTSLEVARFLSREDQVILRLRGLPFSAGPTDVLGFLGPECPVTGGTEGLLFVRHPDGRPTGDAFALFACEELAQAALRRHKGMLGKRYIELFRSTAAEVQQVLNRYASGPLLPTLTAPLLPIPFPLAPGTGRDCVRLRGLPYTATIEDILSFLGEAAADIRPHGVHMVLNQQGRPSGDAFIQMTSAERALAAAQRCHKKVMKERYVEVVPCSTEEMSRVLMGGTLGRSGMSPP

[15] = biological target: TAF15 (Homo sapiens, UniProt Q92804)
Sequence of TAF15 (Q92804 215-340): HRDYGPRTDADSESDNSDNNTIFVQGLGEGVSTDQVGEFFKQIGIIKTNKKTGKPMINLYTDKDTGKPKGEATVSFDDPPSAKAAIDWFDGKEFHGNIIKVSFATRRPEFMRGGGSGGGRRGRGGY

[16] = biological target: T9, RBM6 (Homo sapiens, UniProt P78332)
T9 sequence: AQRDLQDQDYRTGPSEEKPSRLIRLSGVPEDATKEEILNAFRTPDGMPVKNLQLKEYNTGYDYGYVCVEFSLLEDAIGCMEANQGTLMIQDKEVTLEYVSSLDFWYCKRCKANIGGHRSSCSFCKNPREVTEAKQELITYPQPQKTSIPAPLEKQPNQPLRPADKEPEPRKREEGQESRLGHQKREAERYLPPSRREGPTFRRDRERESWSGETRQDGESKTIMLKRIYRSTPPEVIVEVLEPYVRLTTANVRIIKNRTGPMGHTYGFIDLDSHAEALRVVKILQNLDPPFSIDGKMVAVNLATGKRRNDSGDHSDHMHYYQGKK

[17] = biological target: T10, RBM23 (Homo sapiens, UniProt Q86U06)
T10 sequence: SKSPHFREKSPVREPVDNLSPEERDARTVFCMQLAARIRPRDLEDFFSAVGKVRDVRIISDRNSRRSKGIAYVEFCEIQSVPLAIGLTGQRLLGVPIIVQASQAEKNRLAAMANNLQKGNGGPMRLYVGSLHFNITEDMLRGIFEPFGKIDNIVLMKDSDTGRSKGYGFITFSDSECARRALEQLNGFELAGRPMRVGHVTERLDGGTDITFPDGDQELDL

[18] = biological target: T11, KHDRBS2 (Homo sapiens, UniProt Q5VWX1)
T11 sequence: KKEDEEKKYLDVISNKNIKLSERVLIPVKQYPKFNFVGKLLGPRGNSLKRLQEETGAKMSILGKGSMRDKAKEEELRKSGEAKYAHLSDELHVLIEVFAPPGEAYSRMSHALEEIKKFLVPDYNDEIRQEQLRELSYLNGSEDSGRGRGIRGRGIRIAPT

[19] = biological target: T12, RBM12B(1-3) (Homo sapiens, UniProt Q8IXT5)
T12 sequence: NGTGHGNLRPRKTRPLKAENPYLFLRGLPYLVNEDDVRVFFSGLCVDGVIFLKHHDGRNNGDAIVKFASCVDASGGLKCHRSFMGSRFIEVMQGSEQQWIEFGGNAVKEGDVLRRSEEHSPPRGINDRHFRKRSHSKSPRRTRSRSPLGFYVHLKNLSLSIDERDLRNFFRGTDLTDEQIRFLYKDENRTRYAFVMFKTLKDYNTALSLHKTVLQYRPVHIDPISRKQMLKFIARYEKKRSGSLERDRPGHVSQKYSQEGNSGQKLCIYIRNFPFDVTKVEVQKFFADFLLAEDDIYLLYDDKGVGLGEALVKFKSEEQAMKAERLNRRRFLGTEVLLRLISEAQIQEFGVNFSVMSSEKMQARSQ

[20] = biological target: RED1(2)/ADARB1 (Homo sapiens, UniProt P78563)

Sequence of ROD1(3-4) (O95758 340-552): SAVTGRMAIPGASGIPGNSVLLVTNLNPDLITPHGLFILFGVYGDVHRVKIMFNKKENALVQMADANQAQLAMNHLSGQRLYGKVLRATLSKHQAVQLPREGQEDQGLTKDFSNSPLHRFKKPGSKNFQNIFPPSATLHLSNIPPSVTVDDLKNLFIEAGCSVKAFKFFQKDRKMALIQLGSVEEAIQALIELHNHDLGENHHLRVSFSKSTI
Sequence of RBMXL3 (Q8N7X1 1-110): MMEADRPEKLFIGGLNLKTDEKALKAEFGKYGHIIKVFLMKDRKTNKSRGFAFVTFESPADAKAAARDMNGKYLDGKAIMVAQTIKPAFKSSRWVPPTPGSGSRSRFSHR

Sequence	binding signal [1] [fluorescence intensity]	binding signal [2] [fluorescence intensity]	binding signal [3] [fluorescence intensity]	binding signal [4] [fluorescence intensity]	binding signal [5] [fluorescence intensity]	binding signal [6] [fluorescence intensity]	binding signal [7] [fluorescence intensity]	binding signal [8] [fluorescence intensity]	binding signal [9] [fluorescence intensity]	binding signal [10] [fluorescence intensity]	binding signal [11] [fluorescence intensity]	binding signal [12] [fluorescence intensity]	binding signal [13] [fluorescence intensity]	binding signal [14] [fluorescence intensity]	binding signal [15] [fluorescence intensity]	binding signal [16] [fluorescence intensity]	binding signal [17] [fluorescence intensity]	binding signal [18] [fluorescence intensity]	binding signal [19] [fluorescence intensity]	binding signal [20] [fluorescence intensity]
AGAGGUAGUAGGUUGCAUAGUU	1850 ± 54	331 ± 55.6	38.8 ± 3.2	85.7 ± 8.76	50.1 ± 3.32	230 ± 12.5	2902 ± 20.8	899.9 ± 8.8	735 ± 23.2	47.7 ± 4.8	181 ± 4.45	2590 ± 119	874 ± 10.7	170 ± 4.31	299 ± 23.1	491 ± 28	644 ± 79.1	1300 ± 14.4	274 ± 48.6	73.3 ± 1.94
UGAGGUAGUAGGUUGUAUGGUU	1320 ± 44.2	385 ± 82.6	26.1 ± 0.75	161 ± 58.1	71.6 ± 1.19	311 ± 4.77	2173 ± 16.3	1010 ± 40.3	570 ± 27.1	52.2 ± 3.22	199 ± 15.1	1320 ± 26.9	733 ± 12	193.1 ± 0.566	588 ± 28.9	550 ± 31	843 ± 102	842 ± 171	324 ± 46.5	87.6 ± 3.8
CAGUGCAAUGAUGAAAGGGCAU	1130 ± 24.3	241 ± 7.52	–	33.1 ± 2.64	42.16 ± 0.219	126 ± 1.75	2185 ± 2.91	453 ± 34.9	882 ± 24.2	43.1 ± 3.73	294 ± 10.8	1310 ± 17.7	486 ± 53.7	135 ± 1.71	104 ± 15.9	107 ± 6.4	199 ± 29.6	1440 ± 198	194 ± 28.6	68.1 ± 3.97
